Assay outcomes from PubChem BioAssay.
SRC2 inh: inhibits human steroid receptor coactivator 2 | inhibition, % at 9 µM | HEK293 GAL4-SRC2 luciferase reporter, luminescence | 370,000 tested, 0.17% active | AID 651957 | Q15596;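 active = inhibition above the mean inhibition of all tested compounds plus 3 SD, set per campaign, cut at about 52% in these data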
NCOA1 inh: inhibits human SRC1 coactivator; Q15788; HEK293 GAL4-SRC1 luciferase reporter, luminescence; inhibition, % at 3.6 µM; 360,000 tested, 0.12% active;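 active = inhibition above the campaign mean plus 3 SD, with each screening campaign given its own cutoff, cut at about 60% in these data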
SRC3 inh: inhibitors of human steroid receptor coactivator 3 (SRC3); Q9Y6Q9; HEK293 GAL4-SRC3 luciferase reporter, luminescence; inhibition, % at 3.6 µM; 360,000 tested, 0.17% active; AID 588352;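 active = inhibition above a per-campaign cutoff, the mean of all compounds plus 3 SD, cut at about 60% in these data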;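 also: higher means less SRC3-driven luciferase light from the GAL4 reporter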
COUP-TFII inh: inhibitors of human COUP-TFII (NR2F2); HEK293T NGFI-A luciferase reporter, luminescence; 370,000 tested, 0.7% active; inhibition, % at 8.6 µM; P24468;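 active = inhibition above a per-plate cutoff, mean inhibition of test wells between control levels plus 3 SD, cut at about 38% in these data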;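 also: cells cotransfected with COUP-TFII expression vector driving the NGFI-A reporter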
GalR3 antag: antagonists of human GalR3 | O60755 | HEK293 GalR3-CNG cAMP membrane potential fluorescence; galR3 body fused to GalR1 C-terminus | inhibition, % at 3 µM | 360,000 tested, 0.44% active | AID 651719;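 active = inhibition above the screen-wide average plus 3 SD, cut at about 13% in these data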;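 also: forskolin and galanin both at EC90 stimulate the cells; cAMP rise reported by CNG channel membrane potential dye signal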
Target sequence (O60755 1-299 limits assumed): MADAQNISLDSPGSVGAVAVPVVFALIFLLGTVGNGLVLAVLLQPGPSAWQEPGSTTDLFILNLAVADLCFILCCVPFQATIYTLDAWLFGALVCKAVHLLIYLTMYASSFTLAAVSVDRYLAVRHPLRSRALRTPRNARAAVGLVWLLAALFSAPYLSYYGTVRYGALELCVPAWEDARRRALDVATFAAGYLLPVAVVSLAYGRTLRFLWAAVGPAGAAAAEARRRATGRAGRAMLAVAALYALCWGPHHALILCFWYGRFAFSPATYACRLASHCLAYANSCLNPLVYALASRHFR
NR5A2 inv ag: suppresses constitutive activity of human LRH-1; inhibition, % at 3.6 µM; AID 602396; HEK293T StAR-luciferase reporter, LRH-1 transfected, 24 h; 360,000 tested, 0.13% active;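 active = inhibition above the mean inhibition of all tested compounds plus 3 SD, cut at about 73% in these data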
GalR3 antag conf: confirmation of human galanin receptor 3 antagonists; AID 652245; shares compounds with GalR3 antag; inhibition, % at 3 µM; 1,600 tested, 59% active; HEK293 GalR3 CNG cAMP biosensor, membrane potential fluorescence; galR3 fused to GalR1 carboxy tail; challenged with forskolin and galanin at EC90;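 active = inhibition above the primary screen's cutoff, the mean inhibition of all screened compounds plus 3 SD, cut at about 13% in these data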
CNG parental: acts as nonspecific agonist in parental HEK-CNG cells. shares compounds with GalR3 antag. HEK293-CNG parental cells, cAMP membrane potential fluorescence; normalised: DMSO wells 0%, forskolin wells 100%. activation, % at 3 µM. 1,600 tested, 10% active. AID 652268; in the data active = activation above about 1.3%
Gal4-VP16 ctr: VP16 inhibition counter-screen for COUP-TFII | shares compounds with COUP-TFII inh | HEK293 Gal4-VP16 luciferase reporter, luminescence | inhibition, % at 8.5 µM | 2,500 tested, 25% active | AID 687007; in the data active = inhibition above about 13%
NR2F2 inh conf: COUP-TFII (NR2F2) inhibition, confirmation assay | shares compounds with COUP-TFII inh | HEK293 NGFI-A luciferase reporter, luminescence | inhibition, % at 8.5 µM | 2,500 tested, 45% active;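 active = mean inhibition over three repeats above a set limit taken from the earlier primary screen, cut at about 38% in these data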
Hits are given with their value; - = inactive; . = not tested or not shown. Hits are enriched below; roughly 1.1% of the tested compounds scored in any of these assays.

SMILES | SRC2 inh | NCOA1 inh | SRC3 inh | COUP-TFII inh | GalR3 antag | NR5A2 inv ag | GalR3 antag conf | CNG parental | Gal4-VP16 ctr | NR2F2 inh conf
COc1ccccc1NS(=O)(=O)c1cc(C(=O)NC2CCN(Cc3ccccc3)CC2)ccc1C | - | . | . | 68 | 90 | . | 103 | - | - | 45
C[C@@H]1COc2cc(F)ccc2S(=O)(=O)N1C | - | . | . | - | . | . | . | . | . | .
Cc1ccc(S(=O)(=O)NCc2ccncc2)cc1 | - | - | - | 56.9 | 22.5 | - | 74.0 | - | - | 40.3
COc1ccc(Cn2c(O)c(C=Nc3ccccc3C(=O)O)c3ccccc3c2=O)cc1 | - | - | - | - | - | - | . | . | . | .
OC(c1ccccc1)c1ccncc1 (stereo not drawn) | - | - | - | - | - | - | . | . | . | .
COc1ccc(OC)c(CCNC(=O)C(C)n2nc(C)c3c(C)n(-c4ccc(C)cc4)nc3c2=O)c1 (stereo not drawn) | - | - | - | 73 | 50 | - | 91 | - | 18 | 73
O=C(Nc1cccc2c1C(=O)NC2=O)c1cccc(N2C(=O)CCC2=O)c1 | - | - | - | - | - | - | . | . | . | .
COc1ccc2c(c1)CNC2CS(=O)(=O)NCc1ccc(F)cc1 (stereo not drawn) | - | . | . | - | . | . | . | . | . | .
CCc1cccc(OCC(=O)Nc2ccc(C)c(S(=O)(=O)N3CCCCCC3)c2)c1 | - | - | - | 40.1 | 87.4 | - | 80.1 | - | - | -
CCOC(=O)COc1ccc(S(=O)(=O)NCc2ccncc2)cc1 | - | - | - | 48.8 | 110.2 | - | 110.8 | - | - | -
NC(=O)c1ccc(N2CCN(S(=O)(=O)c3cccs3)CC2)c([N+](=O)[O-])c1 | - | - | - | 60.5 | 101.4 | - | 102.1 | - | - | 56.4
CC(C)C[C@H]1COc2cc(Br)ccc2S(=O)(=O)N1Cc1cn(CCC2OCCCO2)nn1 | - | . | . | - | . | . | . | . | . | .
CCN(CC)S(=O)(=O)c1ccc(Cl)c(NC(=O)COC(=O)c2cccn2C)c1 | - | - | - | 38.5 | 64.9 | - | - | - | - | -
O=C(Nc1ccncc1)c1cccc(S(=O)(=O)N2CCc3ccccc32)c1 | - | - | - | 60.8 | 75.5 | - | 46.2 | - | - | 44.8
CCOC(=O)N/N=C/c1ccc(N(CC)CC)cc1O | - | - | - | - | - | - | . | . | . | .
Fc1ccc(NC(=S)NNc2ncc(C(F)(F)F)cc2Cl)c(F)c1 | - | - | - | 57.5 | 91.9 | - | 97.1 | - | 19.6 | -
Cc1ccc(NC(=O)c2cccnc2)cc1S(=O)(=O)N1CCOCC1 | - | - | - | - | - | - | . | . | . | .
COC(=O)c1sc(N2C(=O)C(O)=C(C(=O)c3ccc(C)o3)C2c2ccc([N+](=O)[O-])cc2)nc1C (stereo not drawn) | - | - | - | - | - | - | . | . | . | .
CCOC(=O)CCc1cccc2c1CCC2=O | - | - | - | - | . | - | - | - | . | .
CC(C)(C)N(NC(=O)NCCCl)C(=O)c1ccccc1Cl | - | . | . | - | . | . | . | . | . | .
S=C(NCCc1ccccc1)Nc1cccc2cnccc12 | - | - | - | 67.1 | 32.7 | - | 103.3 | - | - | 61.0
